Source: PubChem BioAssay (Tox21)
Inconclusive results are not listed. The source made the active and inactive calls. Unless noted, calls come from the whole dose curve; as a rule, active = well fitted curve in the direction sought with a large enough effect in the repeat runs; inconclusive = weak or mixed curves; inactive = no such curve, though single readings can be large; an effect the other way counts as inactive or inconclusive.

Legend:
[1] = qHTS assay for small molecule agonists of the p53 signaling pathway (AID 651631; calls by dose curve; note: nearly all actives have a fitted effect of over 15% in size)
Method in brief: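 Stably transfected HCT-116 cells (beta-lactamase behind p53 response elements) get compounds after a 5 h settling period; 16 h later at 37 °C, FRET substrate is loaded and fluorescence read after 2 h.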

[2] = qHTS assay for small molecules that induce genotoxicity in human embryonic kidney cells expressing luciferase-tagged ATAD5 (AID 651632); note: nearly all actives have a fitted effect of over 15% in size
Method in brief: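 DMSO vehicle served as the control. HEK293T reporter cells, 16 hr at 37C, then 30 min Amplite at room temperature; ATAD5 induction is measured as luciferase activity.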

[3] = qHTS assay for small molecule agonists of the p53 signaling pathway - cell viability (AID 651633; calls by dose curve;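 note: p53RE-bla HCT reporter cells with a stable beta-lactamase p53 reporter; series mostly up to about 83 µM; nearly all actives have a fitted effect of over 30% in size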)
Method in brief: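 p53RE-bla cells were treated with compound for 16 hours at 37 C. Cytotoxicity was then measured as CellTiter-Glo luminescence after 30 min at room temperature.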

[4] = qHTS assay for small molecules that induce genotoxicity in human embryonic kidney cells expressing luciferase-tagged ATAD5 - cell viability (AID 651634; calls by dose curve; note: nearly all actives have a fitted effect of over 25% in size)
Method in brief: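 Here HEK293T cells with the ATAD5 luciferase reporter are incubated with test compounds for 15.5 hr, and cytotoxicity is then gauged by measuring protease activity in live cells using fluorescence.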

[5] = qHTS assay for small molecule disruptors of the mitochondrial membrane potential - cell viability (AID 720634; calls by dose curve;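 note: human HepG2 liver cancer cells; series mostly up to about 83 µM; nearly all actives have a fitted effect of over 20% in size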)
Method in brief: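 Viability of HepG2 cells is scored from ATP content by luminescence; cells are exposed to compound for 1 hr at 37 C and 5% CO2, then dosed with m-MPI dye before the CellTiter-Glo reagent.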

[6] = qHTS assay to test for compound auto fluorescence at 590 nm (red) in HepG2 cells (AID 720674)
Method in brief: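 HepG2 cells, 2,000 per well in MEM with 10% FBS, attached overnight at 37 C, then got 23 nL compound or DMSO. After 1 hr at 37 C, 5% CO2, red fluorescence was read at 540/590 nm against Rose Bengal sodium as reference.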

[7] = qHTS assay to test for compound auto fluorescence at 535 nm (green) in HepG2 cells (AID 720675)
[8] = qHTS assay to test for compound auto fluorescence at 460 nm (blue) in HEK293 cells (AID 720678)
Method in brief: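 HEK293 cells (2,000/well, medium with 10% dialyzed FBS) attached 4-5 hr, then exposed to compound overnight at 37C, 5% CO2. Blue fluorescence read at 405/460 nm, with triamterene as reference fluorophore.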

[9] = qHTS assay to test for compound auto fluorescence at 590 nm (red) in HEK293 cells (AID 720679)
Method in brief: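 HEK293 cells (2,000/well, 10% dialyzed FBS) attached 4-5 hr, then dosed with compound or DMSO and incubated overnight at 37C, 5% CO2. Red fluorescence read at 540/590 nm, Rose Bengal sodium as reference fluorophore.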

[10] = qHTS assay to test for compound auto fluorescence at 535 nm (green) in HEK293 cells (AID 720680)
[11] = qHTS assay to test for compound auto fluorescence at 460 nm (blue) in HEK293 cell free culture (AID 720681)
Method in brief: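 Compounds were added to cell-free DMEM with 10% FBS and fluorescence read directly. The blue channel used 405 nm excitation and 460 nm emission, with triamterene as the reference fluorophore.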

[12] = qHTS assay to test for compound auto fluorescence at 535 nm (green) in HEK293 cell free culture (AID 720682)
Method in brief: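 Using fluorescein as calibrant, autofluorescence was quantified at 485/535 nm in cell-free DMEM containing 10% FBS after pintool addition of compound or vehicle.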

[13] = qHTS assay to test for compound auto fluorescence at 590 nm (red) in HEK293 cell free culture (AID 720683)
Method in brief: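 Cell-free wells of DMEM with 10% FBS received compound, and intrinsic fluorescence was read at excitation/emission 540/590 nm. Values expressed as equivalence to Rose Bengal sodium.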

[14] = qHTS assay to test for compound auto fluorescence at 590 nm (red) in HepG2 cell free culture (AID 720684)
Method in brief: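 Rose Bengal sodium served as the reference for red signal. Test compounds were dispensed into serum-containing MEM (10% FBS) without cells, and plates were read at 540/590 nm.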

[15] = qHTS assay to test for compound auto fluorescence at 460 nm (blue) in HepG2 cell free culture (AID 720685)
Method in brief: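 Cell-free plates of MEM plus 10% FBS received 23 nL compound or DMSO vehicle; blue-channel (405/460 nm) intensity scored against triamterene as reference fluorophore.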

[16] = qHTS assay to test for compound auto fluorescence at 535 nm (green) in HepG2 cell free culture (AID 720686)
[17] = qHTS assay to test for compound auto fluorescence at 460 nm (blue) in HepG2 cells (AID 720687)
Method in brief: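 HepG2 cells in MEM with 10% FBS, attached overnight at 37 C, were exposed to compound or DMSO for 1 hr at 37 C, 5% CO2. Blue fluorescence was read at 405/460 nm, with triamterene as reference fluorophore.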

[18] = target: Glucocorticoid receptor (Homo sapiens) (UniProt P04150); test: qHTS assay to identify small molecule agonists of the glucocorticoid receptor (GR) signaling pathway (AID 720691; active = well fitted activation curve with a large enough effect in the signal ratio in the repeat runs, not every such curve was filed as active; the % refers to the signal ratio)
Method in brief: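 Compounds in DMSO, alongside positive controls, were added to GR-bla HeLa reporter cells and incubated 18 h at 37 C; GRE-driven beta-lactamase was detected by fluorescence after 2 h with FRET substrate at room temperature.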

[19] = target: Glucocorticoid receptor (Homo sapiens) (UniProt P04150); test: qHTS assay to identify small molecule antagonists of the glucocorticoid receptor (GR) signaling pathway (AID 720692; active = well fitted inhibition curve with a large enough effect in the signal ratio in the repeat runs, not every such curve was filed as active; the % refers to the signal ratio)
Method in brief: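 In a 1536-well cell format, compounds were added 4 h after seeding GR-bla HeLa cells, together with dexamethasone at 5 nM final; reporter activity was measured by FRET-substrate fluorescence following 18 h at 37 C.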

Measured: Potency

Chain of Glucocorticoid receptor (Homo sapiens) (P04150 whole entry, looked up): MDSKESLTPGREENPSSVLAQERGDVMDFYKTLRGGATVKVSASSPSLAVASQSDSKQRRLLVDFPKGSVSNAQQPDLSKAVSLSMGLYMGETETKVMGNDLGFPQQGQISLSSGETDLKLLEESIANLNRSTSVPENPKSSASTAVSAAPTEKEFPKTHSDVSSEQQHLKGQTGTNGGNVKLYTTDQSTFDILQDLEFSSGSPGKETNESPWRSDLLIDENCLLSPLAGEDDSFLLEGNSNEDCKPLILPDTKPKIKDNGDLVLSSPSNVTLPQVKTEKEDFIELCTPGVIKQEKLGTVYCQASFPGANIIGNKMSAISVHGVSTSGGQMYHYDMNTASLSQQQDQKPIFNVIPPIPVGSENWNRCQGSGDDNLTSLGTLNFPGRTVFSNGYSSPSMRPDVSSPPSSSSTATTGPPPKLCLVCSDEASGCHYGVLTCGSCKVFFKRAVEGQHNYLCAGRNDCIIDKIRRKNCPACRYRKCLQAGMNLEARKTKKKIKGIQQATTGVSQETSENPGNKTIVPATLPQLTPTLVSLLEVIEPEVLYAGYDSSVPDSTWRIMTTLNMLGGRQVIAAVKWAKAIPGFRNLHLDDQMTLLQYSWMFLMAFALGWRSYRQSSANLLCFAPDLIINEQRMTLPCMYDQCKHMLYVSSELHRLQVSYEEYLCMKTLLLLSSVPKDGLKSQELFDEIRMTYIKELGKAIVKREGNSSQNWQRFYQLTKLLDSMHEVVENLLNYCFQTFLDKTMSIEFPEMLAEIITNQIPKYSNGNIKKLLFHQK

CCC(=O)c1ccc(O)cc1
inactive: all assays above

CC(=O)OC(C(=O)c1ccccc1)c1ccccc1 (stereo not drawn)
not listed: [16] | [18] | [19]
inactive: all other assays above

C=C(C)C(=O)OC1CC(C)CC(C)(C)C1 (stereo not drawn)
not listed: [12]
inactive: all other assays above

CC(Cl)COP(=O)(OCC(C)Cl)OCC(C)Cl (stereo not drawn)
inactive: all assays above

C=CCOc1cc(Cl)ccc1C(=O)NCCN(CC)CC
not listed: [15]
inactive: all other assays above

CC(C)CCO
not listed: [18] | [19]
inactive: all other assays above

CN(C)CCOCCN(C)CCO
not listed: [5] | [18]
inactive: all other assays above

COc1ccc(OC)c(NC(=O)CC(C)=O)c1
not listed: [18] | [19]
inactive: all other assays above

O=CN1CCOCC1
not listed: [18] | [19]
inactive: all other assays above

CC(C)=CC(C)(C)C
not listed: [19]
inactive: all other assays above

CC(C)COC(=O)CC(C(=O)OCC(C)C)S(=O)(=O)O (stereo not drawn)
inactive: all assays above

CCCCCC(=O)OCC
not listed: [19]
inactive: all other assays above

C=CC(C)(O)CC/C=C(\C)CC (stereo not drawn)
not listed: [18]
inactive: all other assays above

SCCSCCS
not listed: [15] | [19]
inactive: all other assays above
